Measured values from PubChem BioAssay AID1159580 (chemical genetic matrix, 2015).
“And” between values parts separate entries of the source, which are not always exact repeats. Equal entries are not always repeated. In all, about 5,500 compounds went through this assay and about 2,000 (36%) were called active. Not shown: some 18% with an inconclusive outcome. Cut-off read from the data, not from the text of the source: active = normalized growth mostly below about 0.91 (no sharp cut-off); inconclusive = no clear call, values can overlap the other calls; inactive = mostly above about 0.92. Some of the results follow.

Experiment: chemical genetic growth profiling, strain panel (AID 1159580);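 note: tested at 20 µM; growth read once vehicle control cultures reached saturation at 30 °C; 1 = growth at the plate median or of vehicle wells; lower values mean less growth of the strain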
Conditions: S. cerevisiae deletion strains, growth OD

Measured: normalized growth

O=C(O)CCCc1ccc(N(CCCl)CCCl)cc1
inactive: locus YAL021C, strain ccr4, hits give low values 0.929 | locus YAL026C, strain drs2, hits give low values 0.965 | locus YAL030W, strain snc1, hits give low values 0.971 | locus YAL040C, strain CLN3, hits give low values 1.1 | locus YBL061C, strain skt5, hits give low values 0.985 | locus YBR009C, strain hhf1, hits give low values 1 | locus YBR021W, strain FUR4, hits give low values 1.01 | locus YBR023C, strain chs3, hits give low values 0.957 | locus YBR171W, strain sec66, hits give low values 0.983 | locus YBR229C, strain ROT2, hits give low values 0.95 | locus YBR231C, strain swc5, hits give low values 0.997 | locus YBR279W, strain paf1, hits give low values 0.955 | locus YCL011C, strain gbp2, hits give low values 0.959 | locus YCL016C, strain dcc1, hits give low values 0.931 | locus YCL029C, strain bik1, hits give low values 0.989 | locus YCL061C, strain MRC1, hits give low values 0.986 | locus YCL069W, strain vba3, hits give low values 0.977 | locus YCR088W, strain abp1, hits give low values 0.984 | locus YDL005C, strain med2, hits give low values 0.997 | locus YDL035C, strain GPR1, hits give low values 0.974 | locus YDL040C, strain nat1, hits give low values 0.979 | locus YDL074C, strain BRE1, hits give low values 1 | locus YDL101C, strain DUN1, hits give low values 0.986 | locus YDL185W, strain tfp1, hits give low values 0.973 | locus YDL192W, strain arf1, hits give low values 0.984 | locus YDR001C, strain nth1, hits give low values 0.973 | locus YDR069C, strain doa4, hits give low values 0.955 | locus YDR101C, strain arx1, hits give low values 0.991 | locus YDR137W, strain rgp1, hits give low values 0.943 | locus YDR150W, strain NUM1, hits give low values 0.989 | locus YDR159W, strain sac3, hits give low values 1.01 | locus YDR162C, strain NBP2, hits give low values 0.947 | locus YDR195W, strain ref2 0.959 | locus YDR297W, strain sur2, hits give low values 0.986 | locus YDR318W, strain mcm21, hits give low values 0.999 | locus YDR334W, strain swr1, hits give low values 0.969 | locus YDR335W, strain msn5, hits give low values 0.967 | locus YDR363W, strain ESC2, hits give low values 1 | locus YDR388W, hits give low values 0.985 | locus YDR392W, strain spt3, hits give low values 0.881 | locus YDR502C, strain sam2, hits give low values 1 | locus YEL003W, strain gim4, hits give low values 0.988 | locus YEL037C, strain rad23, hits give low values 0.97 | locus YEL061C, strain CIN8 (second series), hits give low values 0.966 | locus YEL061C, strain CIN8, hits give low values 0.991 | locus YER002W, strain NOP16, hits give low values 1.02 | locus YER015W, strain faa2, hits give low values 0.973 | locus YER016W, strain bim1, hits give low values 0.986 | locus YER110C, hits give low values 0.983 | locus YER111C, strain swi4, hits give low values 0.978 | locus YER155C, strain BEM2 (second series), hits give low values 1.01 | locus YER155C, strain BEM2, hits give low values 0.991 | locus YER167W, strain BCK2, hits give low values 0.99 | locus YFR010W, strain ubp6, hits give low values 1 | locus YGL078C, strain dbp3, hits give low values 0.952 | locus YGL086W, strain mad1, hits give low values 0.932 | locus YGL167C, strain pmr1, hits give low values 0.978 | locus YGL173C, strain kem1, hits give low values 0.999 | locus YGL227W, strain vid30, hits give low values 0.955 | locus YGL240W, strain doc1, hits give low values 0.97 | locus YGL248W, strain PDE1, hits give low values 1 | locus YGL253W, strain hxk2, hits give low values 0.925 | locus YGR135W, strain pre9, hits give low values 1.04 | locus YGR252W, strain gcn5, hits give low values 1.07 | locus YHR013C, strain ard1, hits give low values 0.956 | locus YHR027C, strain rpn1, hits give low values 0.977 | locus YHR030C, strain SLT2, hits give low values 0.982 and 0.856 | locus YHR079C, strain IRE1 (second series), hits give low values 0.996 | locus YHR079C, strain IRE1, hits give low values 0.876 | locus YHR094C, strain hxt1, hits give low values 0.983 | locus YHR129C, strain ARP1, hits give low values 0.988 | locus YHR142W, strain chs7, hits give low values 0.949 | locus YHR200W, strain rpn10, hits give low values 0.981 | locus YIL066C, strain RNR3, hits give low values 0.967 | locus YIL073C, strain SPO22, hits give low values 1.02 | locus YIL125W, strain kgd1, hits give low values 0.95 | locus YIR030C, strain dcg1, hits give low values 0.983 | locus YJL092W, strain hpr5, hits give low values 0.967 | locus YJL095W, strain BCK1 (second series), hits give low values 0.974 | locus YJL095W, strain BCK1, hits give low values 1.06 and 0.888 | locus YJL115W, strain asf1, hits give low values 0.952 | locus YJL129C, strain trk1, hits give low values 0.927 | locus YJL134W, strain LCB3, hits give low values 0.983 | locus YJL154C, strain vps35, hits give low values 0.972 | locus YJL164C, strain tpk1, hits give low values 0.988 | locus YJL166W, strain qcr8, hits give low values 1 | locus YJL168C, strain set2, hits give low values 0.984 | locus YJL187C, strain SWE1 (second series), hits give low values 1 | locus YJR043C, strain POL32, hits give low values 0.963 | locus YJR066W, strain TOR1, hits give low values 0.967 | locus YJR075W, strain HOC1, hits give low values 1.02 and 0.993
